PubChem BioAssay AID485344 (National Center for Advancing Translational Sciences (NCATS), 2010)
In all, about 340,000 compounds went through this assay and about 6,900 (2%) were called active. Cut-off read from the data, not from the text of the source: active = inhibition above about 30%; inactive = below that, where a call was filed. Only a selection was taken, and actives are over-represented in it overall.

target: D(2) dopamine receptor (Homo sapiens) (UniProt P14416); assay: HTS Assay for Allosteric Antagonists of the Human D2 Dopamine Receptor: Primary Screen for Antagonists; conditions: HEK293 TREx D2 cells, calcium flux, dopamine EC80; at 10 µM; stronger effect = higher value; note: 0% is about no effect
How it was run: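 Inhibition of EC80 dopamine-driven calcium flux, recorded kinetically, defines activity here; cells are a tetracycline-induced HEK293 T-REx line expressing force-coupled D2.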

Chain of D(2) dopamine receptor (Homo sapiens) (P14416 whole entry, looked up): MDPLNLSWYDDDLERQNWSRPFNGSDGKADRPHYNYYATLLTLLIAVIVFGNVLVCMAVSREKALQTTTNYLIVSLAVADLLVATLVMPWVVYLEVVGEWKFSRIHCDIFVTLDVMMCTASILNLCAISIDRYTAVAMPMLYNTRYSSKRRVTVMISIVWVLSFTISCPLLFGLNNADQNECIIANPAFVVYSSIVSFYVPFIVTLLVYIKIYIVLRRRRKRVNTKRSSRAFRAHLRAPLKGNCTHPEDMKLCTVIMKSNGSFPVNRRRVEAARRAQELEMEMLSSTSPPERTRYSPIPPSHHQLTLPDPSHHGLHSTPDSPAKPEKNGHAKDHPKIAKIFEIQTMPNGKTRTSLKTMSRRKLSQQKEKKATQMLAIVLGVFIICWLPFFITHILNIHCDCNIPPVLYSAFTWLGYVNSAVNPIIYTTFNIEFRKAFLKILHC

Row | Structure (SMILES) | inhibition
1 | CCOc1ncccc1C(=O)Nc1ccc(S(=O)(=O)Nc2nc(C)cc(C)n2)cc1 | -33.5% (inactive)
2 | Cn1c(C(=O)NCCc2ccsc2)cc2c(=O)n(C)c3ccccc3c21 | -0.277% (inactive)
3 | Cc1ccc(-c2nn(-c3ccccc3)cc2C(=O)NCCCN2CCCC2=O)cc1 | -11.6% (inactive)
4 | COc1ccccc1CNC(=O)CCCN1C(=O)NC2(CCCC2)C1=O | 0.109% (inactive)
5 | Cc1ccccc1C(=O)NC(=S)Nc1ccc(N2CCN(C(=O)c3ccccc3)CC2)cc1 | -1.88% (inactive)
6 | COc1cccc(CNC(=O)CCC2CCCN(C(=O)c3ccoc3C)C2)c1 (stereo not drawn) | -10.4% (inactive)
7 | c1cnc(N2CCN(c3ccc4ccccc4n3)CC2)nc1 | -7.91% (inactive)
8 | CCN(CC)S(=O)(=O)c1ccc2[nH]c(=O)cc(C(=O)N(C)C3CCS(=O)(=O)C3)c2c1 (stereo not drawn) | -4.37% (inactive)
9 | O=C(C[n+]1ccc2c(c1)nnn2-c1ccccc1)c1ccc(Cl)cc1 | 35.8% (active)
10 | COc1ccccc1NC(=O)COc1ccc(C(=O)OCC(=O)N(C(C)C)C(C)C)cc1OC | 11.9% (inactive)
11 | O=C(N/N=C/c1coc2ccccc2c1=O)c1cc2ccccc2o1 | -7.75% (inactive)
12 | Cc1cc(C(=O)COc2ccc(Br)cc2F)c(C)n1C1CC1 | -10.6% (inactive)
13 | C[C@H]1[C@H]2c3nc4ccccc4n3C[C@H]1ON2C1CCCCC1 | 31% (active)
14 | CC(=O)Nc1ccc(SCC(=O)Nc2ccccc2Oc2ccccc2)cc1 | -7.41% (inactive)
15 | O=S(=O)(NCCCCCCNS(=O)(=O)c1c(F)cccc1F)c1ccc2c(c1)OCCO2 | -4.68% (inactive)
16 | CN(CC(=O)Nc1ccc(F)c(F)c1F)C(=O)Cn1cnc2c1c(=O)n(C)c(=O)n2C | 2.66% (inactive)
17 | CC(Oc1ccc(Br)cc1)C(=O)NC1CCCCCC1 (stereo not drawn) | -1.39% (inactive)
18 | OCCC1CN(Cc2cccc(OC3CCCC3)c2)CCN1Cc1ccsc1 (stereo not drawn) | 65.5% (active)
19 | O=C(COC(=O)c1c(Cl)cccc1Cl)Nc1cccc(S(=O)(=O)NC2=NCCCCC2)c1 | -9.77% (inactive)
20 | Cc1ccccc1C(OCCN(C)C)C1CCCCC1 (stereo not drawn) | 86.8% (active)
21 | Clc1cccc(Cl)c1OCCOCCNCc1ccccc1 | 53% (active)
22 | COc1ccc(CN2CCCC(N3CCc4ccccc4C3)C2)c(O)c1 (stereo not drawn) | -20% (inactive)
23 | CCOC(=O)N1CCN(C(=O)CSc2nc(=O)n3cccc(C)c3n2)CC1 | -1.99% (inactive)
24 | CC(=O)Nc1ccccc1NC(=O)c1cc(C)cc(C)c1 | 13.8% (inactive)

Row | Structure (SMILES) | inhibition
25 | Fc1ccccc1Cn1cnc(NC(=S)NCCc2ccccc2)n1 | 40.1% (active)
26 | COCCN(C(=O)CC1CCCCC1)c1c(N)n(CC(C)C)c(=O)[nH]c1=O | -47.9% (inactive)
27 | O=C(Nc1ccc(F)cc1)N1CCN(c2ccc(F)cc2)CC1 | -1.72% (inactive)
28 | Cc1ccc(S(=O)(=O)Nc2nc3ccccc3s2)cc1[N+](=O)[O-] | -1.44% (inactive)
29 | CCC(CC)C(=O)N1CCN(c2cccc(C)c2C)CC1 | -16.7% (inactive)
30 | CS(=O)(=O)c1ccc2nc(NC(=O)CN3CCCCCC3)sc2c1 | -16.3% (inactive)
31 | Cc1cc(NC(=O)Nc2ccc(Cl)cc2)n(-c2ccccc2)n1 | 40.6% (active)
32 | CCOC(=O)C1(CC2CCCCO2)CCN(Cc2nc(-c3cccs3)oc2C)CC1 (stereo not drawn) | 69.3% (active)
33 | O=C(CN1CCN(c2ccc(O)cc2)CC1)Nc1cc(S(=O)(=O)N2CCOCC2)ccc1Cl | -10.8% (inactive)
34 | COc1ccc(Cc2nnc(SCC(=O)N(c3ccccc3)C(C)C)n(N)c2=O)cc1 | -8.57% (inactive)
35 | COc1ccccc1C(=O)NCCC(=O)NC(C)CCc1ccccc1 (stereo not drawn) | 3.51% (inactive)
36 | CC(=O)Oc1ccccc1C(=O)Nc1ncc([N+](=O)[O-])s1 | 35% (active)
37 | N#Cc1ccccc1S(=O)(=O)N1CCN(Cc2c(O)ccc3ccccc23)CC1 | -16.7% (inactive)
38 | O=C(NC1CCCCCC1)C1CCN(C(=O)c2ccc(Cl)cc2)CC1 | -21.8% (inactive)
39 | COc1ccc(-c2nc(CN3CCN(c4ncccn4)CC3)c(C)o2)cc1C | 0.804% (inactive)
40 | CCN(CC(=O)Nc1c(F)cccc1F)C(=O)c1ccc(Sc2nncn2C)c([N+](=O)[O-])c1 | -7.81% (inactive)
41 | Cc1noc(C)c1C(=O)NCC1COc2ccccc2O1 (stereo not drawn) | 42% (active)
42 | COc1ccc(NC(=O)C(=O)NCC(c2ccco2)N2CCc3ccccc3C2)cc1 (stereo not drawn) | -3.07% (inactive)
43 | CCCn1nc(C(=O)NNC(=O)CCOc2ccccc2OCC)c2ccccc2c1=O | 17.8% (inactive)
44 | CCOC(=O)C(C)N(c1ccccc1Cl)S(C)(=O)=O (stereo not drawn) | -9.97% (inactive)
45 | O=C(NC1CCN(Cc2ccccc2)CC1)c1ccccc1F | 21.8% (inactive)
46 | Cc1[nH]c2ccccc2c1C(=O)C(C)Sc1nnc(C2CC2)o1 (stereo not drawn) | -40.9% (inactive)
47 | CC(C)(O)C#Cc1ccc(CN2CCC(CO)(CCc3ccccc3)CC2)cc1 | 14.6% (inactive)
48 | O=C(N[C@@H](Cc1c[nH]c2ccccc12)C(=O)O)OCC1c2ccccc2-c2ccccc21 | 5.76% (inactive)

Row | Structure (SMILES) | inhibition
49 | CCOC(=O)c1c(Cc2ccc(Cl)cc2)c[nH]c1C | -4.64% (inactive)
50 | COc1cccc(C2=CC(=O)C[C@H](c3ccc(F)cc3)C2)c1OC | 2.64% (inactive)
51 | Cc1cccc(NC(=O)CN2CCN(CC(=O)NCC3(N4CCCCC4)CCCCC3)CC2)c1C | 6.75% (inactive)
52 | CCCCCCOc1ccc(OC(=O)c2cccnc2)cc1 | 3.26% (inactive)
53 | O=C(NC1CCCCC1)N1CCc2[nH]c3ccccc3c2C1 | -14.3% (inactive)
54 | OC(COc1ccc(Br)cc1)CN1CCCC1 (stereo not drawn) | 15.6% (inactive)
55 | CCN(CC(=O)Nc1ccc(OC)cc1)C(=O)c1ccc(Cl)c(S(=O)(=O)N2CCCC2)c1 | -15.2% (inactive)
56 | CN(C)CCCN1C(=O)CSC1c1ccc([N+](=O)[O-])cc1 (stereo not drawn) | 34% (active)
57 | O=C(COC(=O)Cc1ccc(Br)cc1)Nc1ccc(N2CCOCC2)cc1 | 22.4% (inactive)
58 | COC(=O)CCNc1ccc2c(c1)OCCO2 | 0.987% (inactive)
59 | CC(C)n1ncc2c(C(=O)Nc3ccc(CC#N)cc3)cc(C3CC3)nc21 | -20.3% (inactive)
60 | O=C(CSc1nc(C2CC2)nc2ccccc12)Nc1ccc2c(c1)OCCO2 | 4.27% (inactive)
61 | CCOC(=O)c1cn(CC(=O)Nc2ccc(C(C)C)cc2)nn1 | -8.92% (inactive)
62 | CC(C)(C)OC(=O)N1CCC(NC(=O)c2[nH]cnc2C(=O)N[C@@H](Cc2ccccc2)C(=O)OCc2ccccc2)CC1 | 20.4% (inactive)
63 | Oc1c(CN2CCN(c3ccc(F)cc3)CC2)cc(Cl)c2cccnc12 | 49.1% (active)
64 | O=C(c1cn(-c2ccccc2)nc1-c1cccnc1)N1CCN(S(=O)(=O)c2ccccc2F)CC1 | 17.6% (inactive)
65 | CCOC(=O)Nc1ccc(S(=O)(=O)N(C)C(C)C)cc1 | 2.07% (inactive)
66 | CCCN(C(=O)c1nc2nccc(C)n2n1)c1c(N)n(Cc2ccccc2)c(=O)[nH]c1=O | 13.1% (inactive)
67 | CCOCCn1[nH]c2ccccc2c1=O | 9.72% (inactive)
68 | COc1ccc(C)cc1NC(=O)CCCN1C(=O)NC(C)(C)C1=O | -9.24% (inactive)
69 | CCOC(=O)N1CCN(Cc2nc3cc(NC(C)=O)ccc3n2C)CC1 | 31.3% (active)
70 | CCOc1ccc(S(=O)(=O)N2CCC(C(=O)OCc3ccc(OC)cc3)CC2)cc1 | 5.17% (inactive)
71 | CC(C)(C)OC(=O)NCCCCCNC(=O)c1[nH]cnc1C(=O)Nc1nccs1 | -7.74% (inactive)
72 | Cc1ccc(NC(=O)COc2coc(CN3CCc4ccccc4C3)cc2=O)cc1Cl | -2.55% (inactive)

Row | Structure (SMILES) | inhibition
73 | Cn1c(=O)c2ccccc2n(CC(=O)Nc2ccc3c(c2)OCCO3)c1=O | 0.133% (inactive)
74 | COC(=O)CNS(=O)(=O)c1ccc(Cc2ccc(S(=O)(=O)NCC(=O)OC)cc2)cc1 | 41.3% (active)
75 | CC(=O)Nc1ccc(S(=O)(=O)Oc2ccc(/C=N/N=C3/NC(=O)C(CC(=O)O)S3)cc2)cc1 (stereo not drawn) | 35.4% (active)
76 | O=C(CNS(=O)(=O)c1ccccc1)N1CCN(C(=O)c2ccco2)CC1 | -2.75% (inactive)
77 | CCO[C@H]1OC(C(=O)N2CCOCC2)=C[C@@H](c2ccc3c(c2)OCO3)[C@@H]1CCCO | 2.11% (inactive)
78 | CCOc1ccc(S(=O)(=O)N2CCC(c3ccccc3)CC2)cc1C(=O)O | -17.4% (inactive)
79 | CC(=O)Nc1ccc(NC(=O)COC(=O)c2ccccc2C(=O)c2ccccc2)cc1 | 11.9% (inactive)
80 | CN1CCN(S(=O)(=O)c2cccc(C(=O)Nc3sccc3C#N)c2)CC1 | 0.535% (inactive)
81 | O=C(CSc1nnc(COc2ccc(Cl)cc2)n1Cc1ccco1)N1CCNC1=O | 0.458% (inactive)
82 | CCOC(=O)C1CCN(C(=O)Cn2nc(C)c3c(C)n(-c4ccccc4)nc3c2=O)CC1 | 2.33% (inactive)
83 | COc1cc(CC(=O)N/N=C/c2ccccc2)c([N+](=O)[O-])cc1OC | 77% (active)
84 | O=C(CSc1nnc(N2CCOCC2)n1-c1cccc(F)c1)N1CCN(c2ccccn2)CC1 | 4.3% (inactive)
85 | CCc1nnc(NC(=O)c2cc(S(=O)(=O)N3CCCCC3)ccc2C)s1 | -4.7% (inactive)
86 | CCn1c(C)c(C)c2cc(C(=O)N3CCN(c4cccc(C)c4C)CC3)ccc21 | 35.7% (active)
87 | Cn1c(=O)[nH]c(=O)c2c1nc(CN1CCN(c3ccccc3F)CC1)n2CCc1ccccc1 | 46.1% (active)
88 | CNS(=O)(=O)c1cccc(C(=O)OCC(=O)N2c3ccccc3NC(=O)C2(C)C)c1 | -3.21% (inactive)
89 | COc1cccc(C(=O)N2CCCC(CCC(=O)NCc3ccc(F)c(F)c3)C2)c1 (stereo not drawn) | 34.4% (active)
90 | Cc1cc(OCCN2CCCC2)ccc1C(C)C | -8.05% (inactive)
91 | Cc1cc(Br)ccc1NC(=S)NC1CCCC1 | 9.66% (inactive)
92 | CCOc1cc2[nH]c(=O)n(Cc3ccc(C(=O)NCCCN4CCCC4=O)cc3)c(=O)c2cc1OCC | 9.71% (inactive)
93 | COc1ccc(N2CCN(C(=O)COC(=O)c3cccc(S(=O)(=O)Nc4ccccc4OC)c3)CC2)cc1 | 3.16% (inactive)
